Screening data: PubChem, National Center for Advancing Translational Sciences (NCATS)
Shown are actives, neighbours in structure and some others; about 4.8% of the full set was active somewhere.
TGFb SMAD3 inh – blocks TGF-b signaling. Potency, µM (top dose mostly 46.1 µM), for inactives: top-dose activity, negative = inhibition, usual class: inhibitors. HepG2 CAGA-GFP TGF-b/SMAD3 reporter, GFP fluorescence, 18 h; TGF-beta stimulated, 500 pg/mL final. 410,000 tested, 1.2% active; further: potency means the concentration at half of the fitted maximal effect; on the % scale 0 is the no-effect control and ±100 the full control effect; nearly all actives have a fitted effect of over 65% in size
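HEPG2 CAGA-GFP cells (1000/well, DMEM with 1% FBS) were pre-incubated 2 h at 37 degrees C, given compound by pin tool, then stimulated with TGF-beta at 500 pg/mL final for 18 h before per-cell GFP fluorescence imaging.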
HepG2 viability – kills HepG2 cells in TGF-b inhibitor counter-screen. Potency, µM (top dose mostly 46.1 µM), without a hit: at the top dose activity change, negative = cytotoxicity, actives largely listed as cytotoxic. HepG2 CAGA-GFP viability, ATP luminescence, 18 h. AID 588856. 410,000 tested, 0.76% active; further: potency means the concentration at half of the fitted maximal effect
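HepG2 CAGA-GFP cells (1000/well, DMEM with 1% FBS) received compound, then TGF-beta at 500 pg/mL final, and were incubated 18 hours at 37 degrees C. Viability was read by CellTiter-Glo luminescence. Media-only wells were set as complete cell-killing and DMSO as no toxicity.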
ATXN viability – viability counter-screen for ATXN expression inhibitors; AID 651635; Potency, µM (series often up to 56.7 µM), actives largely listed as cytotoxic; 400,000 tested, 0.49% active; S2 cells (HEK-293 line with an ATXN2-luciferase reporter) viability, CellTiter-Fluor protease fluorescence, 24 h; further: potency means the concentration at half of the fitted maximal effect; nearly all actives have a fitted effect of over 40% in size
ATXN2 expr inh – inhibitors of ATXN2 expression; HEK-293 ATXN2-luciferase reporter, luminescence, 24 h; Potency, µM (series often up to 57 µM), inactives show top-dose activity change, negative = inhibition, most hits filed as inhibitors; 360,000 tested, 0.72% active; further: potency means the concentration at half of the fitted maximal effect; on the % scale 0 is the no-effect control and ±100 the full control effect; nearly all actives have a fitted effect of over 55% in size
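ATXN2-luciferase reporter cells (luciferase flanked by upstream and downstream ATXN2 gene portions) were treated 24 h at 37 °C with compounds at up to 57 uM. SteadyGlo luminescence gave expression; GF-AFC fluorescence gave viability.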
D3 antag – D3 dopamine receptor (human) antagonism; D3R cells, DiscoveRx beta-arrestin luminescence, antagonist mode; active compounds read low; P35462; 360,000 tested, 2.5% active; max response, negative = inhibition, %; in the data active means max response below about -50%; inconclusive means no clear call, values can overlap the other calls; further: on the % scale 0 is the no-effect control and ±100 the full control effect
Target sequence (P35462 whole entry, looked up): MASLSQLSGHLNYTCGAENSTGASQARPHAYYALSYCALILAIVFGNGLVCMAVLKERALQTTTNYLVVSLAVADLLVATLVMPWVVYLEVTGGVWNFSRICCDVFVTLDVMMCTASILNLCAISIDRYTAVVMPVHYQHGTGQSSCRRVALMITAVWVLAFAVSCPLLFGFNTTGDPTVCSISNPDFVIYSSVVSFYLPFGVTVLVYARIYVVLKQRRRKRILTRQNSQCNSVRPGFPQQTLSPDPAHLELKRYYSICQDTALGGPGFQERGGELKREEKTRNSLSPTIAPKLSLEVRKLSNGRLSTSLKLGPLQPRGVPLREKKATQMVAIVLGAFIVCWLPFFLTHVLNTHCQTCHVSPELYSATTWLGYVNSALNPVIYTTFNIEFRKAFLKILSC
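Cells expressing the human receptor were seeded at 1500 cells/well, incubated overnight at 37 degrees C in 5% CO2, then exposed to library compounds with dopamine controls for 90 minutes at 37 degrees C before luminescent detection.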
DRD3 agonist – activates the human D3 dopamine receptor. P35462. D3R DiscoveRx beta-arrestin cells, luminescence, 90 min. max activation, %. 410,000 tested, 0.58% active. AID 652048; in the data active means max activation above about 30%; further: 0% is about no effect
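Agonist-mode cell screen: cells plated at 1500/well and incubated overnight at 37 °C, then exposed to library compounds for 90 min at 37 °C. Detection reagent was added for 30–60 min at room temperature, and luminescence was read.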
* hit, by the source's call; i = inactive; u = inconclusive; x = no result given. Unless noted, the call rests on the fitted dose curve; in most records, active means well fitted curve in the direction sought with a large enough effect; inconclusive means small, poorly fitted or top-dose-only effect, or another doubt; inactive means no such curve, though single readings can be large; an effect the other way counts as inactive or inconclusive.

SMILES | TGFb SMAD3 inh | HepG2 viability | ATXN viability | ATXN2 expr inh | D3 antag | DRD3 agonist
Cc1ccc(C)c(NC(=O)c2ccccc2NS(=O)(=O)c2cc([N+](=O)[O-])ccc2C)c1 | 2.5µM* | -41% | i | u | -1 | 1
Cc1cccc(NC(=S)NC2CC3CCC(C2)N3Cc2ccco2)c1 (stereo not given) | 8% | -11% | i | -4% | u | -29
C/C(=N\NC(=O)c1cc(-c2cccnc2)nc2ccccc12)c1ccc(O)cc1O | -9% | -20% | u | 4µM* | 16 | 2
Cc1c(C(=O)N2CC(C)OC(C)C2)oc2ccccc12 (stereo not given) | 0% | 7% | i | 8% | -72* | -1
Cc1ccc(S(=O)(=O)Nc2ccc(N3CCCCC3)cc2)cc1 | -4% | -5% | i | -11% | 13 | -3
CC(C)(CN1CCN(Cc2ccccc2)CC1)NS(=O)(=O)c1ccc(Cl)cc1 | u | -48% | i | x | -61* | -18
CCC(C)Sc1ccc([C@@H]2[C@@H]3C(=O)N(C)C(=O)[C@@H]3[C@]3(C(=O)OC)CCCCN23)cc1OC (stereo not given in full) | 1% | -11% | i | -6% | -22 | 0
CCN1CCCC1CN(Cc1cc2ccc(C)cc2[nH]c1=O)C(=S)Nc1cccc(OC)c1 (stereo not given) | -2% | -33% | i | -9% | -88* | -14
Cc1ccc(Nc2nccc(N(C)c3ccc4c(C)n(C)nc4c3)n2)cc1S(N)(=O)=O | x | x | u | 45% | x | 14
OCC(O)COc1ccc(Cl)cc1 (stereo not given) | x | x | i | x | x | 5
Cc1cc(-c2cccs2)c2c(n1)sc1c(=O)[nH]c(=O)[nH]c12 | 2% | -11% | i | 0% | -84* | -2
CC(=O)NC(Cc1ccccc1)C(=O)OCC(=O)c1ccc(Cl)cc1 (stereo not given) | 17% | 3% | i | 1% | 6 | 3
Clc1cccc(N2CCN(c3ncnc4c3nc3n4CCCCC3)CC2)c1 | u | -47% | x | 18µM* | x | 1
Cc1cc(N/N=C/c2ccccc2O)nc(-c2ccccc2O)n1 | 5% | -12% | i | 1% | -131* | -1
Cc1nc2cc(NC(=O)[C@@H]3C[C@@H](Sc4ccccn4)CN3Cc3cccc(F)c3)ccc2s1 | x | x | i | x | x | x
Cc1cccc(NC(=S)NC2CCN(Cc3ccccc3)CC2)c1C | -15% | -9% | i | -14% | -53* | -1
CCN1CCCC1CNS(=O)(=O)c1c(C)cc(C)cc1C (stereo not given) | -5% | -17% | i | u | -100* | -19
Cn1nnc2c[n+](CC(=O)c3ccc(Cl)cc3)cc(Br)c21 | u | -24% | i | -23% | -29 | -7
O=C(OCCCN1CCCC1)C1(c2ccccc2)CCCC1 | 27% | -14% | i | -9% | -54* | -1
Fc1ccc(C(c2ccc(F)cc2)N2CCN(CC=Cc3ccccc3)CC2)cc1 | x | x | x | -29% | x | x
COc1ccc(-c2cc(C(=O)N/N=C/c3ccc4c(c3)OCO4)c3ccccc3n2)c(OC)c1 | -1% | 11µM* | i | 120% | -11 | -11
CCOC(=O)c1c(NC(=O)c2ccc(S(=O)(=O)N(CCOC)CCOC)cc2)sc2c1CC(C)(C)NC2(C)C | 11µM* | -61% | x | x | x | -20
CC(=O)c1cccc(CN2CCN(CCc3ccccc3)C(CCO)C2)c1 (stereo not given) | -3% | 3% | i | -7% | u | -18
CC1(C)SCCN(S(=O)(=O)c2ccc(OCC#CCO)cc2)[C@@H]1C(=O)NO | x | x | x | -14% | x | x
O=C(CN1CCN(C2CCCCC2)CC1)Nc1ccc(Br)cc1 | 1% | 0% | i | -20% | -53* | -20
SMILES | TGFb SMAD3 inh | HepG2 viability | ATXN viability | ATXN2 expr inh | D3 antag | DRD3 agonist
NC[C@H]1O[C@H](O[C@H]2[C@@H](O)[C@@H](O[C@H]3O[C@H](CO)[C@@H](O)[C@H](N)[C@@H]3O)[C@H](N)C[C@@H]2N)[C@H](N)C[C@H]1O | x | x | x | -11% | x | x
CCN(CC)CCN1C(=O)/C(=C\c2ccc(Cl)c([N+](=O)[O-])c2)SC1=Nc1ccc(OC)cc1 | u | 20µM* | x | 32µM* | -102* | -26
Cc1nn(-c2cc(N3CCCC3)ccc2[N+](=O)[O-])c(=O)c2ccccc12 | -9% | -19% | u | -5% | -59* | -1
O=C(C1=C(O)C(=O)N(CCN2CCOCC2)C1c1ccccc1)c1cccs1 (stereo not given) | -7% | -17% | i | 2% | -52* | -1
CCNC(=O)CSc1nnc(C2CC2)n1-c1ccccc1 | 0% | 4% | i | -19% | -25 | 1
COc1ccc(Cn2c(C(=O)O)c(CNC3CCC(C)CC3)c3ccc(C)cc32)cc1 (stereo not given) | -13% | -12% | i | 1% | x | 1
NNC(=O)CN1C(c2ccc(Br)cc2)=Nc2ccc(Br)cc2C1c1ccccc1 (stereo not given) | -5% | 0% | i | -24% | -55* | -49
CCc1ccc(CNC(=O)c2cc3c(C)nc4ccccc4c3o2)cc1 | u | -19% | u | 20µM* | 6 | -1
COc1ccc(S(=O)(=O)NCC(=O)Nc2ccc3c(c2)OCCO3)cc1OC | -3% | -12% | i | 11% | -50* | -3
Cc1cc2c(cc1S(=O)(=O)N(CCO)Cc1ccccc1)OCC(=O)N2 | -10% | 0% | x | x | x | 0
CCSc1ncc(Cl)c(C(=O)Nc2c(C(=O)Nc3cccc(C)c3)oc3ccccc23)n1 | x | -14% | x | x | x | -6
Cc1ccc(CCNC(=O)c2oc(=O)c3ccccc3c2-c2ccc(C)cc2)cc1 | u | -35% | i | -17% | x | 3
Oc1ccc(Cl)cc1C1C=C(c2ccc3c(c2)OCO3)NC(c2ccc(Cl)cc2)N1 (stereo not given) | u | -61% | x | x | x | x
CC1=C(C)CS(=O)N(S(=O)(=O)c2ccc(Cl)cc2)C1 (stereo not given) | u | -75% | u | u | -88* | -3
Cc1cc(NC(=O)CSc2nc(-c3ccc(Cl)cc3)cs2)no1 | 1% | -7% | i | -23% | 4 | 0
O=S(=O)(c1ccc(Br)s1)N1CCN(c2ncccn2)CC1 | -2% | -23% | i | -14% | -79* | -17
Cc1cnc(NC(=O)C2CC(=O)N(c3ccc4c(c3)OCCO4)C2)s1 (stereo not given) | u | -21% | i | 0% | 19 | 4
CC(=O)OCC1=C[C@@H]2OC(=O)C3=CO[C@@H](O[C@@H]4O[C@H](CO)[C@@H](O)[C@H](O)[C@H]4O)[C@H]1[C@@H]32 | 10% | 0% | i | 8% | -11 | 70*
Cc1nn(CCOc2cccc(Cl)c2)c(C)c1[N+](=O)[O-] | 12% | -16% | i | -6% | -64* | -15
CC(C)(C)n1ncc2c(=O)n(Cc3c(F)ccc(Cl)c3Cl)cnc21 | 7% | -5% | x | x | x | x
Cc1ccc(Cn2c(=N)n(CC(O)COc3ccccc3)c3ccccc32)cc1 (stereo not given) | u | 2.8µM* | i | -24% | -4 | -2
CN1CCN(c2nc(-c3ccccc3)ncc2S(=O)(=O)c2ccccc2)CC1 | -20% | -16% | i | -15% | -79* | -38
